These results are taken from PubChem BioAssay AID463219 (Sanford-Burnham Center for Chemical Genomics, 2010).

The other results are listed elsewhere or left out. Values without a mark were called inactive. Calls of active or inactive are those of the source.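 How the source made its calls: active means cytotoxicity above 50% in each of four replicates; inactive means the rest.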

The assay can be described thus: AML12 hepatocyte cytotoxicity, confirmation, cytotoxicity control for hepatic lipid droplet formation project, cell-based, single concentration (AID 463219).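 Further: compound exposure lasted overnight at 37 °C before the ATP read; 0% = DMSO-treated cells and 100% = wells with no cells.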 The settings on record: AML12 mouse hepatocyte viability, ATP luminescence; at 50 µM; hits give high values; cells loaded with 100 µM oleic acid.
Regarding `Cc1cc(NC(=O)CSc2nc(C(C)C)nc3sc4c(c23)CCC(C)C4)no1` (stereo not drawn), the cytotoxicity is 10.1%.

For the compound `COc1ccc(/C=C(\NC(=O)c2ccc(OCC(C)C)cc2)C(=O)OCc2ccco2)cc1`, the cytotoxicity is 7.73%.

As for `COc1ccc(Cl)cc1NC(=O)CN(C)C(=O)CCCc1c[nH]c2ccccc12`, the cytotoxicity was 22.5%.

On to `COc1ccc(C(C(=O)NC(C)(C)C)N(Cc2ccc(F)cc2)C(=O)CCC(=O)Nc2cc(C)on2)cc1` (stereo not drawn), for which the cytotoxicity was 10.5%.

Turning to `CCOc1ccc(CCNC(=O)Nc2ccccc2)cc1OCC`, the cytotoxicity is 12.3%.

As for `Cn1c(=O)[nH]c(=O)c2c1nc(N1CCN(C(c3ccccc3)c3ccccc3)CC1)n2CCO`, the cytotoxicity is 77.5% (active).

On to `O=C1Nc2ccc(Br)cc2/C1=N/N=C/C1=C(N2CCOCC2)C(=C\c2ccccc2)/CC1`, for which the cytotoxicity is -0.325%.

For `CCOc1ccc(CCNC(=O)CCc2nnc3ccc(N4CCCC4)nn23)cc1OCC`, the cytotoxicity is 2.1%.

Consider `Cc1ccc(N2C(=O)C(NC(=O)c3c(F)cccc3F)(C(F)(F)F)C3=C2CC(C)(C)CC3=O)cc1` (stereo not drawn), for which the cytotoxicity was 13.2%.

Turning to `COc1cccc(/C=C(/CC(=O)Nc2ccc(N3CCOCC3)cc2)c2nc3ccccc3s2)c1`, the cytotoxicity is 9.53%.

With `CCCN(CCC)c1ccc(C(O)c2nnc(-c3ccccc3)o2)cc1` (stereo not drawn), the cytotoxicity was 6.65%.

Regarding `Cc1cc(C(=O)NC2CCCc3c2cnn3-c2cccc(C)c2C)c(C)o1` (stereo not drawn), the cytotoxicity is 14.5%.

As to `CCCc1ccc(-c2csc(NC(=O)Cc3cccs3)n2)cc1`, the cytotoxicity is 14%.
